Bioassay records (PubChem)
Compounds with a hit are over-represented: about 1.2% of the library has one in this group of screens.
p53null 39C kill: p53 null cell cytotoxicity, nonpermissive temperature | H1299 p53-null (neo) cells, 39C, ATPlite viability, 24 h | Potency, µM (series often up to 46.1 µM), hits mostly cytotoxic | 55,000 compounds, 0.97% hits | AID 904; note: nearly all actives have a fitted effect of over 50% in size
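Cells seeded at 600/well, 37C overnight. Compound added (up to 46 uM), plates shifted to 39C for 24 hr. ATPlite added, luminescence read after 20 min at room temperature.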
p53null 32C tox: selectivity test: cytotoxicity in p53 null cells, permissive temperature; H1299-neo p53 null cells, ATP luminescence, 24 h, 32C; Potency, µM (doses to about 46.1 µM), usual class: cytotoxic; 55,000 compounds, 0.62% hits; note: nearly all actives have a fitted effect of over 55% in size
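We seeded p53-null H1299-neo cells, incubated them overnight at 37C, and added compounds across a range up to 46 uM. After 24 hours at 32C, ATP reagent was applied for 20 min at room temperature and luminescence recorded.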
FH mod: Identification of activators of human fumarate hydratase by quantitative high-throughput screening; Fumarate hydratase, mitochondrial (Homo sapiens), P07954; FH coupled MDH/diaphorase resazurin fluorescence, 15 min; Potency, µM (series often up to 79.9 µM), hits mostly inhibitors; 54,000 compounds, 0.22% hits; AID 1347055, 2019; note: the screen sought activators but most active calls are inhibition curves; nearly all actives have a fitted effect of over 45% in size
Target sequence (P07954 whole entry, looked up): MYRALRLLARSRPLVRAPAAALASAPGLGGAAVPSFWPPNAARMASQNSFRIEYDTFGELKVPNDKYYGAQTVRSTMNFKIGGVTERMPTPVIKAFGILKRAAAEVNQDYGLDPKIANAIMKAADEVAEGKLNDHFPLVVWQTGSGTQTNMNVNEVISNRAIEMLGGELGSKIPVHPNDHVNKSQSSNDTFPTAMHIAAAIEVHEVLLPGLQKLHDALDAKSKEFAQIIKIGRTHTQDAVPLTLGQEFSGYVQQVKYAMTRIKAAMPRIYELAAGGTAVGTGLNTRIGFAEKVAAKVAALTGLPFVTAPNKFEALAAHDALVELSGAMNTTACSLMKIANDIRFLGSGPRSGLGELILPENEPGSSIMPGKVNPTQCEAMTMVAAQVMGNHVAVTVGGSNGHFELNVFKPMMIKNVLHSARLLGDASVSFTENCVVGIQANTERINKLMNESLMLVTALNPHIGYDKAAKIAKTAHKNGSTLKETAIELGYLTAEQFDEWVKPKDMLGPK
Each line names hits and unclear results; the compound was inactive in the other large screens. Calls come from the whole dose curve; as a rule, active = well fitted curve in the direction sought with a large enough effect; inconclusive = small, poorly fitted or top-dose-only effect, or another doubt; inactive = no such curve, though single readings can be large; an effect the other way counts as inactive or inconclusive.

O=C(NC1CCCC1)c1ccc(CSc2nc3cccnc3n2Cc2cccc(F)c2)cc1	none
Cc1ccc(NC(=O)CSc2[nH]c(=O)ncc2C)cc1	p53null 39C kill 13µM, p53null 32C tox 11µM
O=C(Nc1noc2ccccc12)c1cccc(F)c1	p53null 39C kill inconclusive, p53null 32C tox inconclusive
Cc1cccc(NC(=O)CSc2nnc(-c3ccccc3C)o2)c1	p53null 39C kill 10µM (no result: FH mod)
O=C(/C=C/c1ccccc1)O[C@@H]1[C@@H](CO)O[C@@](CO)(O[C@H]2O[C@H](CO)[C@@H](O)[C@H](O)[C@H]2O)[C@H]1O	none (no result: p53null 39C kill, p53null 32C tox)
Cc1cccc(-c2nnc(SCC(=O)Nc3ccc(C)c(C)c3)o2)c1	none
CSc1ccc(CCNC(=O)c2ccc3c(c2)nc2n3CCCCC2)cc1	FH mod inconclusive
COc1ccc2oc(=Nc3ccccc3)c(-c3nc4ccccc4[nH]3)cc2c1	p53null 32C tox 11µM (no result: p53null 39C kill, FH mod)
COc1ccc(CCN2CCC(CNC(=O)c3cnn(-c4cccc(Cl)c4)c3C3CCN(C(=O)OC(C)(C)C)CC3)CC2)cc1	p53null 39C kill 20µM
COc1cccc(C(=O)Nc2ccc(Cl)c(-c3nc4ccccc4[nH]3)c2)c1	none
CC1=CC[C@@]2(C)CC[C@@](O)(C(C)C)[C@@H]2[C@@H](O)C1	none (no result: p53null 39C kill, p53null 32C tox)
COc1ccccc1-c1ccc(-c2cn(C(=O)N3CCCCC3Cc3ccccc3)nn2)cc1 (stereo unspecified)	none (no result: p53null 39C kill, p53null 32C tox)
O=C(NCc1ccco1)c1ccc(Cn2c(SCc3ccc(F)cc3)nc3cccnc32)cc1	p53null 39C kill 13µM, p53null 32C tox inconclusive
COc1cccc(NC(=O)CSc2nnc(-c3cccc(OC)c3)o2)c1	p53null 39C kill 6.3µM, p53null 32C tox 16µM
CCCN(C(=O)c1cc2c(s1)-c1ccccc1OC2)c1ccccc1F	FH mod inconclusive
Cc1oc(-c2cccc(Cl)c2)nc1CN1CCC(C(=O)NCCc2ccc(Cl)cc2)CC1	none
CC(=O)OC1CC2(C)C(CCC(C)C23Cc2c(O)cc4c(c2O3)CNC4=O)C(C)(C)C1O (stereo unspecified)	none (no result: p53null 39C kill, p53null 32C tox)
COc1nccc(-c2c(-c3ccc(F)cc3)ncn2C2CCNCC2)n1	none (no result: p53null 39C kill, p53null 32C tox)
Cc1cc(Nc2cccc(C(F)(F)F)c2)nc2ccc(NC(=O)c3cccnc3)cc12	p53null 39C kill inconclusive, p53null 32C tox 28µM, FH mod inconclusive
COc1ccc(CCN2CCC(CNC(=O)c3cnn(-c4ccccc4)c3C3CCN(C(=O)OC(C)(C)C)CC3)CC2)cc1	none
Cc1ccc(/C=C/C(=O)Nc2ccc(S(N)(=O)=O)cc2)o1	none
O=c1c(O)c(-c2cc(O)c(O)c(O)c2)oc2cc(O)cc(O)c12	none (no result: p53null 39C kill, p53null 32C tox)
COc1ccccc1NC(=O)CSc1nnc(-c2ccccc2C)o1	p53null 39C kill 4µM, p53null 32C tox inconclusive
COc1ccc(C(=O)Nc2ccccc2)cc1S(=O)(=O)Nc1ccc(Br)cc1	none
CC1CCn2c(nc3cc(C(=O)NCCc4ccccc4)ccc32)C1 (stereo unspecified)	p53null 39C kill 25µM, p53null 32C tox 13µM
CCOc1ccccc1Nc1nc(-c2cccc(Cl)c2)c2c(n1)-c1ccccc1OC2	p53null 39C kill 13µM, p53null 32C tox inconclusive
Cc1cc(Nc2cccc(Cl)c2)nc2ccc(NC(=O)Cc3cccc(C(F)(F)F)c3)cc12	p53null 39C kill inconclusive, FH mod inconclusive
CC1=CC(=O)OC(C)(CC(C)(O)C(=O)O)C1 (stereo unspecified)	none (no result: p53null 39C kill, p53null 32C tox)
CC(=O)c1ccc(S(=O)(=O)Nc2ccc(-c3ccc(N4CCCCCC4)nn3)cc2)cc1	p53null 39C kill inconclusive (no result: FH mod)
O=C1CCCC2=C1C(c1ncccc1Br)N=C(Nc1nc3ccccc3o1)N2 (stereo unspecified)	none (no result: p53null 39C kill, p53null 32C tox)
CCC(=O)Nc1cccc(OCc2cc(=O)n3cc(C)ccc3n2)c1	p53null 39C kill inconclusive, p53null 32C tox inconclusive
O=C1NC(Cc2ccc(O)cc2)C(=O)N2CCCC12 (stereo unspecified)	none (no result: p53null 39C kill, p53null 32C tox)
c1ccc(-c2cc(-c3ccccc3)c3c(n2)-c2ccccc2OC3)cc1	none (no result: p53null 39C kill, p53null 32C tox)
N#CCc1ccc(O)cc1O[C@@H]1O[C@H](CO)[C@@H](O)[C@H](O)[C@H]1O	none (no result: p53null 39C kill, p53null 32C tox)
COc1cccc(CN(C(=O)c2oc3ccccc3c2C)C2CCS(=O)(=O)C2)c1 (stereo unspecified)	none
Cc1ccccc1CCNC(=O)c1ccc2c(c1)nc1n2CCOC1	p53null 39C kill 3.2µM, p53null 32C tox 7.9µM
CCC(C)/C=C(C)/C=C/c1cc2c(cn1)C(=O)C(C)(OC(C)=O)C(O)=C2Cl (stereo unspecified)	none (no result: p53null 39C kill, p53null 32C tox)
O=C(NCc1cccs1)c1ccc(CSc2nc3cccnc3n2Cc2ccc(F)cc2)cc1	none
Cc1ccc(C(=O)Nc2nc3ccc(S(C)(=O)=O)cc3s2)o1	p53null 39C kill 10µM, p53null 32C tox 13µM (no result: FH mod)
CCOC(=O)C(CCc1ccccc1)NC1CCCN2CCCC(C(=O)O)N2C1=O (stereo unspecified)	none (no result: p53null 39C kill, p53null 32C tox)
O=S(=O)(Nc1cccc(-c2ccc(N3CCCCC3)nn2)c1)c1cccc(F)c1	p53null 39C kill 10µM, p53null 32C tox inconclusive (no result: FH mod)
COc1ccc(CCNC(=O)c2c[nH]n3c(=O)c(Cc4ccccc4Cl)c(C)nc23)cc1OC	p53null 39C kill inconclusive, p53null 32C tox inconclusive, FH mod 18µM
O=C(NCCO)c1cc(C(=O)NCCO)cc(C(=O)NCCO)c1	none (no result: p53null 39C kill, p53null 32C tox)
Cc1oc(-c2cccc(Cl)c2)nc1CN1CCCC(C(=O)NCCc2ccc(Cl)cc2)C1 (stereo unspecified)	p53null 39C kill 20µM, FH mod inconclusive
CCOc1ccc(CCNC(=O)CN2N=C(c3ccccc3)CCC2=O)cc1OCC	none
CNC(=O)c1c(C)oc2cc(Oc3ncnc4cc(OC)c(OC)cc34)ccc12	none (no result: p53null 39C kill, p53null 32C tox)
Cc1ccc(C)c(Nc2nn3c(=O)c4ccc(C(=O)NCc5cccs5)cc4nc3s2)c1	p53null 32C tox inconclusive
Cc1cccc(Cn2nnc3c(=O)[nH]c(C4CCCN(C(=O)c5ccc(C(C)(C)C)cc5)C4)nc32)c1 (stereo unspecified)	p53null 39C kill 20µM, p53null 32C tox inconclusive, FH mod inconclusive
C=CC(C)(O)CC/C=C(\C)C(=O)OCC1OC(OC2CCC3(C)C(CCC4(C)C3CC=C3C5CC(C)(C)C(O)CC5(C(=O)O)CCC34C)C2(C)C)C(O)C(OC2OC(CO)C(O)C(OC3OC(CO)C(O)C(OC4OC(COC5OC(CO)C(O)C(O)C5O)C(O)C(O)C4O)C3O)C2O)C1O (stereo unspecified)	none (no result: p53null 39C kill, p53null 32C tox)
O=S(=O)(Nc1cccc(-c2ccc(N3CCCC3)nn2)c1)c1ccc(F)cc1F	none
Cc1nc2c(C(=O)NCCc3ccccc3)c[nH]n2c(=O)c1Cc1ccc(F)cc1Cl	p53null 39C kill inconclusive, p53null 32C tox 13µM
CS(=O)(=O)c1ccc(-c2cn3ccccc3n2)cc1	none (no result: p53null 39C kill, p53null 32C tox)
CCCN(C(=O)c1cc2c(s1)-c1ccccc1SC2)c1ccccc1F	p53null 39C kill 20µM, FH mod inconclusive
O=C(NC1CC1)c1ccc(Cn2c(SCc3ccccc3F)nc3cccnc32)cc1	p53null 39C kill 13µM, p53null 32C tox inconclusive
